Bioassay records from PubChem.
CHT block: human CHT choline transport inhibition; B-score at 10 µM; CHT-expressing cells, membrane potential dye, choline response; stronger effect = lower value; 310,000 tested, 0.86% active;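 active = B-score over 3 SD under the library average, and starting fluorescence ratio not unusually high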;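 note: choline stimulus applied at its EC90 after an EC20 pre-addition; B-score computed on integrated fluorescence ratio after choline addition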
Target sequence (Q9GZV3 whole entry, looked up): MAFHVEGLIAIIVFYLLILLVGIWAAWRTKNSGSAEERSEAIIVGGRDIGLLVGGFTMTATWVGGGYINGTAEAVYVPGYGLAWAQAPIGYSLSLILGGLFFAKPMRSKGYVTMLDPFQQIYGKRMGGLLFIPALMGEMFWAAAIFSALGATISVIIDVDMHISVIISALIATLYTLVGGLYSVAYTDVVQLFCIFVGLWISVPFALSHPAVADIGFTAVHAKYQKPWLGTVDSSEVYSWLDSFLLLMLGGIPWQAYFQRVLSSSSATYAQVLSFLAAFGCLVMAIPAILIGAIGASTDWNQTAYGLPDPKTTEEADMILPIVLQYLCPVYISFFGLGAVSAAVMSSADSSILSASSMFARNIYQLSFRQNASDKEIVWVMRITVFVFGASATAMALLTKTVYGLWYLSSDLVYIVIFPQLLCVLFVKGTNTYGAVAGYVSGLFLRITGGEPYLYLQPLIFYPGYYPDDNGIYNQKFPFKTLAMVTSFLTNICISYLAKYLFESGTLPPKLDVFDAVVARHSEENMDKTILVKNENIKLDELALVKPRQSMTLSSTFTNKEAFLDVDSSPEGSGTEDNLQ
HDAC3 inhib: inhibitors of human histone deacetylase 3; recombinant HDAC3, fluorogenic peptide/trypsin coupled, fluorescence; inhibition, % at 8.3 µM; 320,000 tested, 0.15% active; in the data active = inhibition above about 26%, passing the limit was not always enough
CHT allo act: allosteric activators of human choline transporter CHT | CHT-expressing cells, membrane potential dye, choline EC20; stronger effect = higher value; LV-AA mutant CHT in HEK293 cells | 310,000 tested, 0.49% active | AID 488977 | B-score at 10 µM;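 active = initial fluorescence not abnormally high and integrated response B-score, plate-corrected, over 3 SD above library mean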
TMEM16A act: mouse TMEM16A channel activation, primary screen; HEK293 TMEM16A/YFP-H148Q/I152L, iodide quench fluorescence; stronger effect = lower value; B-score at 10 µM; 340,000 tested, 0.3% active; AID 623877;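 active = fluorescence-ratio B-score plate-corrected deviation score at least 3 library SD below zero, with starting fluorescence score within 5 deviations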;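 note: channel opened by trigger with iodide after compound preincubation; score built on the fluorescence ratio of max minus min over baseline; more negative score means more quench and so TMEM16A activation or potentiation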
PHOSPHO1 inh: PHOSPHO1 (human) inhibition | recombinant PHOSPHO1, absorbance phosphatase assay | inhibition, % at 13.3 µM | 290,000 tested, 1.1% active | AID 1565 | Q8TCT1; in the data active = inhibition above about 60%
ANO1 block: inhibitors of mouse TMEM16A calcium-activated chloride channel; HEK293 TMEM16A/YFP iodide influx fluorescence, ionomycin; 310,000 tested, 1.2% active; AID 588511; normalized B-score (activity score, 25-100; higher = stronger inhibition) at 10 µM; Q8BHY3;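 active = ratio plate-corrected score three or more library SD toward inhibition, starting fluorescence score within five deviations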;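 note: score derived from kinetic fluorescence span divided by baseline fluorescence per well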
Hits are given with their value; i = inactive; nt = not tested or not shown. Compounds with a hit are over-represented: about 3.2% of the library has one in this group of screens.

SMILES | CHT block | HDAC3 inhib | CHT allo act | TMEM16A act | PHOSPHO1 inh | ANO1 block
CCc1nnc(NC(=O)CSc2nnc(-c3ccccc3OC)n2-c2ccc(C)cc2)s1 | i | i | i | i | i | i
C[C@H](N)c1nnc(SCC(=O)c2ccc(Cl)cc2)o1 | i | nt | i | i | i | i
CCOC(=O)c1c(C)nn(Cc2ccccc2)c1N | i | i | i | i | i | i
O=S(=O)(Cc1ccccc1)NC1c2ccccc2Oc2ccccc21 | nt | nt | nt | i | nt | nt
O=c1[nH]c2ccccc2nc1C(F)(F)F | i | nt | i | i | i | i
COc1ccc(C(=O)c2ccc(OC)c(N)c2)cc1N | i | i | 12 | i | i | i
CCC1CCCCN1S(=O)(=O)c1ccc(C(=O)Nc2nnc(-c3cccs3)o2)cc1 (stereo not drawn) | i | i | i | i | i | 25
O=[N+]([O-])c1cc(Br)c(Nc2ccccc2)c([N+](=O)[O-])c1 | i | i | i | i | i | i
C=C1/C(=C\C=C2/CCC[C@]3(C)[C@@H]([C@H](C)CCCC(C)(C)O)CC[C@@H]23)C[C@@H](O)C[C@@H]1O | i | i | i | nt | i | 100
COc1cc(/C=C2\Oc3cc(O)ccc3C2=O)ccc1O | i | i | i | i | i | i
N/C(=N\OS(=O)(=O)c1ccccc1)c1ccccn1 | i | i | i | i | 79 | i
CC(C)C(NC(=O)c1ccc2c(c1)OCO2)C(=O)N/N=C\c1ccco1 (stereo not drawn) | i | i | i | i | 65 | i
C=CCn1c(NC(=O)c2ccc(Br)o2)c(C(=O)OCC)sc1=S | i | i | i | i | 85 | i
CCc1ccccc1OCCOc1ccc(C)cc1OC | i | i | i | i | 60 | i
O=C(c1cc(=O)[nH]c2ccccc12)N1CCN(Cc2ccc3c(c2)OCO3)CC1 | nt | nt | nt | i | nt | nt
N#Cc1ccc(-c2nc3cc(Cl)ccc3c(=O)n2O)cc1 | i | i | i | i | i | i
CCOC(=O)c1c(C)n(C)c2ccc(O)c(CN3CCCCC3)c12 | -13 | i | i | i | i | i
Brc1ccccc1-c1nnc(SCc2nc3ccccc3s2)o1 | i | i | i | i | i | 25
CSCC[C@H](N)C(=O)N1CCC(C(=O)N[C@@H](C)C(=O)NCc2ccc(F)cc2)CC1 | i | i | i | i | i | i
Clc1ccc(-n2nnnc2SCc2c(-c3ccccc3)nc3sccn23)cc1 | i | i | i | i | 98 | i
CSC1=NSC2=NC(=O)/C(=C\c3cccs3)C(=N)N12 | i | i | i | i | i | 100
CCOC(=O)c1ccc(NC(=O)c2ccccc2[N+](=O)[O-])cc1 | i | i | i | i | i | i
CCCCn1c(=O)c2ccccc2c2ccccc2c1=O | i | i | i | i | i | i
COCC(=O)N(C)c1nnc(-c2ccccn2)s1 | i | i | i | i | i | i
COc1cc(/C=C2\N=C(C)OC2=O)cc(OC)c1OC | i | 36.1 | i | i | nt | i
SMILES | CHT block | HDAC3 inhib | CHT allo act | TMEM16A act | PHOSPHO1 inh | ANO1 block
COc1ccccc1NC(c1cccnc1)c1ccc2cccnc2c1O (stereo not drawn) | i | i | i | i | 63.4 | i
CCCn1c(N2CCN(CC(=O)c3c(C)n(C)c4ccccc34)CC2)nc2c1c(=O)[nH]c(=O)n2C | i | i | i | i | i | i
COc1ccccc1-c1c(C)oc2cc(OC(=O)c3ccco3)ccc2c1=O | i | 31.4 | i | i | i | i
CCCNC(=O)c1ccccc1NS(=O)(=O)c1ccc(OC)c(OC)c1 | i | i | i | i | i | i
Cc1ccnc(NS(=O)(=O)c2ccc(NS(=O)(=O)c3cc(Cl)ccc3Cl)cc2)n1 | i | i | i | -29 | i | i
Cc1cccc(C)c1NC(=O)CN1C(=O)S/C(=C\c2cccn2-c2cccc(C(=O)O)c2)C1=O | i | i | i | i | i | i
CSc1nnc(NC(=O)c2nc(S(=O)(=O)Cc3ccccc3)ncc2Cl)s1 | -9.2 | nt | i | i | i | i
CCN(CC)CCN(C(=O)C1=COCCO1)c1nc2cc(C)cc(C)c2s1 | -6 | i | i | i | i | i
COCCn1c(-c2ccc(OC(F)(F)C(F)C(F)(F)F)cc2)nc2c1c(=O)[nH]c(=O)n2CC(C)C (stereo not drawn) | i | i | i | i | i | 100
C/C(=N\NC(=O)Cc1c(F)cccc1Cl)c1cccnc1 | i | i | i | i | i | i
O=C1C2C3C=CC(C3)C2C(=O)N1c1ccc(N2CCN(c3ccccn3)CC2)c([N+](=O)[O-])c1 (stereo not drawn) | i | nt | i | i | i | i
COc1ccc(OC)c(NC(=O)CSc2nnc(CCCO)n2-c2ccccc2)c1 | i | i | i | i | i | i
COc1ccc(N2CCN(C(=O)CSc3nnc(-c4ccc5[nH]c(C)c(C)c5c4)o3)CC2)cc1 | i | i | i | i | 63.6 | i
COC(=O)c1[nH]c2ccc(C)cc2c1NC(=O)CN1CCc2cc(OC)c(OC)cc2C1 | i | i | i | i | 69 | i
CC1(C)Cc2c(sc(NC(=O)C(C)(C)C)c2C#N)C(C)(C)N1 | i | i | i | i | i | i
O=C(Nc1ncc(S(=O)(=O)c2ccc([N+](=O)[O-])cc2)s1)c1cccc2ccccc12 | i | i | i | -5.3 | i | 25
CSCC[C@H](NC(=O)[C@H](Cc1ccccc1)n1c(=O)[nH]c2ccccc2c1=O)C(=O)N1CCC[C@@H]1C(=O)O | i | i | i | i | i | i
CCOC(=O)c1c(CN2CCN(CCO)CC2)n(C)c2cc(Br)c(OC)cc12 | i | i | 7.7 | i | i | i
CC(=O)N(Cc1cccnc1)c1cccc(-c2nc3ccccc3s2)c1 | i | i | i | i | 66 | i
C=CC[C@@H](CC(=O)N(CCO)Cc1ccccc1)C(=O)N[C@H](COC(=O)[C@@H](CC=C)CC(=O)OC(C)(C)C)Cc1c[nH]c2ccccc12 | nt | 50 | nt | i | nt | nt
CNC(=O)Nc1cccc(-c2ccnc(C)n2)c1 | i | i | i | i | i | i
O=c1[nH]c2ccccc2nc1-c1cccs1 | i | i | i | i | i | i
CCCCNC(=O)N(O)C1N(/N=C/c2ccccc2OC)C(=S)SC1(C)C (stereo not drawn) | i | i | i | i | i | i
CCCn1c(=N)c(C(=O)NC2CCCC2)cc2c(=O)n3cccc(C)c3nc21 | i | i | i | i | i | i
COc1ccc(OC)c2sc(N(CCCN(C)C)C(=O)c3ccc(S(=O)(=O)N4CCc5ccccc5C4)cc3)nc12 | i | 40.9 | i | nt | nt | i
CC1CCC/C(=N\NC(=S)Nc2ccccc2)C1 (stereo not drawn) | i | i | i | i | i | i
C=CC[C@H](CC(=O)N(CCO)Cc1ccccc1)C(=O)N[C@@H](COC(=O)[C@@H](CC=C)Cc1ccc(F)cc1)Cc1c[nH]c2ccccc12 | nt | 39 | nt | nt | nt | nt
CS(=O)(=O)N(CC(=O)N1CCc2ccccc2C1)Cc1ccc(Cl)cc1 | i | i | i | i | i | i
CCn1c(COc2ccc(Cl)cc2)nnc1SCC(=O)Nc1ccc2c(c1)OCO2 | i | i | i | i | 60 | i
CC(C)C(=O)Nc1cccc(N2CCN(CCCN3C(=O)C4CCCCN4C3=O)CC2)c1 (stereo not drawn) | nt | nt | nt | i | nt | nt
